The text below walks through data of PubChem BioAssay AID2315 (National Center for Advancing Translational Sciences (NCATS), 2010).

Screen size: about 290,000 compounds; about 27,000 (9.3%) were called active. The sample holds actives, similar compounds and a random draw of the others, so the mix is not that of the screen. Rule as the data show it: active = inhibition mostly above about 28% (no sharp cut-off); inactive = mostly below about 43%.

The test can be described thus: A qHTS for Small Molecule Inhibitors of Shiga Toxin. Also: 0% is about no effect. As to conditions: Vero cells, Shiga toxin protein synthesis inhibition reporter; at 38.7 µM, hits give high values. On the technique in general: Quantitative high-throughput screening tests each substance at several concentrations.
As a reminder, the inhibition is the change of the read-out against control, counted positive when it falls. In the case of `CC(C)c1cc(C(=O)O)n[nH]1`, the inhibition is 15.7% (inactive). For the compound `Cc1ccc(CC(=O)Nc2ccc(OC(F)F)c(Cl)c2)cc1C`, the inhibition was -4.66% (inactive). With `CCOC(=O)c1c(NC(=O)/C=C/c2ccco2)sc(C)c1C`, the inhibition is -12.1% (inactive). For `COc1ccc(-c2n[nH]c(C)c2-c2ccccc2OC)c(O)c1`, the inhibition is 13.4% (inactive). As for `C=CCc1cc(C)ccc1OCCCn1ccnc1`, the inhibition was -4.77% (inactive).

With `COc1ccc(NC(=O)N2CCCC(C(=O)Nc3ccccc3OC)C2)cc1` (stereo unspecified), the inhibition is -5.66% (inactive). Regarding `CC(NC(=O)c1ccc(N2CCNCC2)c([N+](=O)[O-])c1)C12CC3CC(CC(C3)C1)C2` (stereo unspecified), the inhibition was -0.798% (inactive).

As for `CC(=O)OCC(NC(=O)C(Cc1ccccc1)NC(=O)OC(C)(C)C)C1OC(n2ccc(=O)[nH]c2=O)C(OC(C)=O)C1OC(C)=O` (stereo unspecified), the inhibition is 7.84% (inactive). As for `CNC(=O)c1ccc(NC(=O)c2cccc(C(F)(F)F)c2)cc1`, the inhibition was -2.63% (inactive). Then `COc1ccc(Cc2n[nH]c(=S)n2NC(=O)Nc2ccc(C)cc2)cc1`, with 63.4% (active).

For `Cc1ccc(C)c(S(=O)(=O)N2CCN(C(=O)Nc3ccccc3)CC2)c1`, the inhibition is 17.4% (inactive). For `CC1CC(C)CN(CCOc2cccc3ccccc23)C1` (stereo unspecified), the inhibition is -12.3% (inactive). The result for `CCOC(=O)C1(CCOC)CCN(Cc2ccc(C(=O)OC)cc2)CC1` reads 74.5% (active); that for `COc1ccc(/C=N/NC(=O)c2cccc(C(F)(F)F)c2)cc1`, 17.5% (inactive); that for `CCc1ccc(NC(=O)CS(=O)CC(=O)N2CCN(c3ccccc3F)CC2)cc1` (stereo unspecified), 9.39% (inactive). With `COc1ccc(NC(=O)CN2C(=O)CSC2=O)cc1`, the inhibition is -1.96% (inactive). Consider `COc1ccc(NC(=S)N2N=CCC2c2ccccc2)cc1` (stereo unspecified), for which the inhibition is 88.7% (active). For the compound `Cc1cccc(C(=O)N2CCN(S(=O)(=O)N3CCCCC3)CC2)c1`, the inhibition is 12.6% (inactive). Then `Cc1ccc(/C=N/NC(=O)CNC(=O)COc2ccccc2)o1`, with -15.5% (inactive).

Regarding `CCOc1ccc(N(CC(=O)Nc2cccc(OC)c2)S(C)(=O)=O)cc1`, the inhibition was 28.6% (inactive). Turning to `COc1ccc(-c2nc(SCC(=O)N3CCCC3)n[nH]2)cc1`, the inhibition is 38.5% (inactive). Consider `COc1ccc(Nc2nc(N)nc(CSC(=S)N3CCC(C)CC3)n2)cc1`, for which the inhibition is 76.8% (active).

Regarding `NNC(=O)CNC(c1ccccc1)c1cc(Cl)ccc1NC(=O)c1ccccc1` (stereo unspecified), the inhibition was -4.52% (inactive). For the compound `COc1ccc(-c2nc3n(c2Br)CCC3)cc1`, the inhibition is 87.2% (active). For the compound `CCC(=O)Nc1ccc(Nc2nc(Cl)nc(Nc3ccc(NC(=O)CC)cc3)n2)cc1`, the inhibition was 4.44% (inactive). Then `CC1CCCCC1NC(=O)CSc1nnc(-c2ccncc2)n1CCCN(C)C` (stereo unspecified), with -1.04% (inactive); and `COc1ccccc1N1CCN(C(=O)c2cc3c(-c4ccc(Cl)cc4)nn(C)c3s2)CC1`, with 19.3% (inactive). As to `Cn1c(CC(=O)Nc2ccccc2)nnc1SCC(=O)c1ccccc1`, the inhibition was 0.707% (inactive). Then `CCC(C(=O)OC)n1cnc2scc(-c3ccc(C)cc3)c2c1=O` (stereo unspecified), with -4.36% (inactive).

Regarding `O=C(NC1CCCC1)C(=O)c1c[nH]c2ccccc12`, the inhibition is 60.6% (active). Regarding `c1ccc(CSCCc2ccncc2)cc1`, the inhibition is -5.65% (inactive).

Take `Cc1ccc(C(=O)N/C(=C\c2cn(C)c3ccccc23)C(=O)N2CCN(C)CC2)cc1`: the inhibition is -1.79% (inactive). As to `Cc1cc(C)cc(C(=O)OCC(=O)NCCNC(=O)COC(=O)c2cc(C)cc(C)c2)c1`, the inhibition is 22.3% (inactive). As for `CCOC(=O)c1cccc(NC(=O)CN2C(=O)C3CC=CCC3C2=O)c1` (stereo unspecified), the inhibition is -2.13% (inactive). Regarding `CC(=O)N1c2ccc(S(=O)(=O)N(C)CC(=O)N(C)Cc3ccccc3)cc2CC1C` (stereo unspecified), the inhibition was -1.97% (inactive). Regarding `N#Cc1c(-c2ccccc2)nc(SCc2cccc(C(F)(F)F)c2)[nH]c1=O`, the inhibition was -1.96% (inactive). Turning to `NS(=O)(=O)c1ccc(N=Nc2c(O)[nH]c3ccc(Br)cc23)cc1`, the inhibition is 58.5% (inactive). As to `O=C(O)CSCc1nc2ccccc2s1`, the inhibition was 49.5% (inactive). The result for `COc1ccc(C(=O)Nc2ccccc2C(=O)N/N=C/c2ccc(O)c(OC)c2)cc1` reads -21.6% (inactive); that for `Cc1ccc(-n2[nH]c(C)c(/C=N/NC(=O)c3cccc([N+](=O)[O-])c3)c2=O)cc1C`, 62.4% (active); that for `C=Cn1cc[n+](CC(=O)c2ccc(OC)c(OC)c2)c1`, -7.58% (inactive). Turning to `CCOC(=O)C1(Cc2ccc(Cl)cc2)CCN(C(=O)C2=NNC(=O)CC2)CC1`, the inhibition was -6.2% (inactive). Then `O=C(O)CSc1nnc(-c2ccc3c(c2)OCO3)n1-c1ccccc1`, with 37% (inactive); and `COc1cc(NC(=O)c2cccs2)ccc1NC(=O)c1ccccc1Cl`, with 39.7% (inactive).

`CN(C)C(=O)CCC(=O)N1CCCCC1C(=O)Nc1ccc(Oc2ccccc2F)cc1` (stereo unspecified): the inhibition is -6.54% (inactive). As for `C/C(=N\NC(=O)OC(C)(C)C)c1ccc[nH]1`, the inhibition was 94.2% (active). Then `CC(C)(C)c1ccc(SCCc2ccncc2)cc1`, with 69.1% (active); and `CN1CCN(S(=O)(=O)c2cccc(C(=O)O)c2)CC1`, with 24% (inactive). As for `Cc1ccc(OC(=O)c2c(C)nn(-c3ccccc3)c2C)cc1`, the inhibition was 66.5% (active). With `O=C(O)CCCCCCCCc1cn(CN2C(=O)c3ccccc3C2=O)nn1`, the inhibition is -8.38% (inactive). `O=C(NCc1cccc(C(F)(F)F)c1)c1cccc(S(=O)(=O)N2CCN(Cc3ccccc3)CC2)c1`: the inhibition is -21.6% (inactive). Then `COc1ccc(COC(=O)c2n[nH]c3ccccc23)cc1F`, with 52.9% (active); and `CCOC(=O)CC1COCCN1C(=O)c1cc(COc2ccc(F)c(F)c2)on1` (stereo unspecified), with 72.8% (active); and `CC(NC(=O)CNC(=O)Cc1cccc2ccccc12)c1ccc(S(N)(=O)=O)cc1` (stereo unspecified), with -8.32% (inactive). The result for `COc1cccc(NC(=O)c2ccc(Cn3cc([N+](=O)[O-])cn3)o2)c1` reads 12.9% (inactive); that for `COCCCn1c(CCC(=O)O)ccc1-c1ccc(F)cc1`, 13% (inactive). Then `Cc1cccc(NC(=O)N2CCCCCC2)c1C`, with 46.2% (inactive); and `CCCCC(CCC(=O)Nc1ccc(C(=O)OCC)cc1)C(=O)O` (stereo unspecified), with -3.77% (inactive).

For `Cc1cc(C(=O)N/N=C\C(Br)=C\c2ccccc2)c(C)o1`, the inhibition is 54.6% (inactive). With `O=C(NCc1ccccc1)c1onc(CSc2nc3ccccc3[nH]2)c1C(=O)NCc1ccccc1`, the inhibition is -3.72% (inactive). Consider `CCN(C(=O)COc1ccc(C(=O)c2ccccc2)cc1)c1ccccc1`, for which the inhibition was -10.2% (inactive).
